ALDH1A1 inh: qHTS Assay for Inhibitors of Aldehyde Dehydrogenase 1 (ALDH1A1); Purified ALDH1A1, NADH fluorescence, propionaldehyde substrate; Potency, µM (series often up to 75.3 µM), usual class: inhibitors; Aldehyde dehydrogenase 1A1 (Homo sapiens), P00352; 220,000 tested, 7.3% active; AID 1030, 2008; active = well fitted inhibition curve with a large enough effect, not every such curve was filed as active; inconclusive = small, poorly fitted or top-dose-only effect, or another doubt; inactive = no such curve, though single readings can be large or run the other way
Sfp PPTase inh: qHTS Assay for Inhibitors of Bacillus subtilis Sfp phosphopantetheinyl transferase (PPTase); 4'-phosphopantetheinyl transferase ffp (Bacillus subtilis), Q9F4F7; Biochemical Sfp PPTase activity, qHTS; Potency, µM, usual class: inhibitors; 310,000 tested, 3.5% active;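 also: the enzyme is Sfp with the accession as filed and its product quenches rhodamine fluorescence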
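Step 1, compound plus 15 nM Sfp-PPTase, 15 min, room temperature. Step 2, add rhodamine-CoA (5 uM) and BHQ-2-YbbR (12.5 uM). Step 3, read 525/598 nm fluorescence at 0 and 30 min.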
Gal4-VP16 FLuc: VP16 counterscreen qHTS for inhibitors of ROR gamma transcriptional activity | Drosophila S2 Gal4-VP16 UAS-luciferase, luminescence, 20 h | Potency, µM (titrated, usually from 53.6 µM), usual class: inhibitors | 310,000 tested, 3.5% active | AID 2546, 2010;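 also: Gal4-VP16 expression switched on by copper sulfate through the metallothionein promoter; nearly all actives have a fitted effect of over 50% in size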
PLK1 PBD block: qHTS for Inhibitors of PLK1-PDB (polo-like kinase 1 - polo-box domain): Primary Screen; Serine/threonine-protein kinase PLK1 (Homo sapiens), P53350; Plk1 PBD binding of FITC phosphopeptide, fluorescence polarization; Potency, µM, hits mostly inhibitors; 360,000 tested, 2.8% active; also: series mostly up to about 57 µM; nearly all actives have a fitted effect of over 65% in size
RORgamma inh: qHTS for inhibitors of ROR gamma transcriptional activity; Nuclear receptor ROR-gamma (Mus musculus), P51450; Drosophila S2 Gal4-RORgamma UAS-luciferase reporter, 20 h; Potency, µM (series often up to 53.6 µM), usual class: inhibitors; 310,000 tested, 5.4% active; AID 2551, 2010; also: nearly all actives have a fitted effect of over 60% in size
Target sequence (P51450 whole entry, looked up, the tested form may be a part): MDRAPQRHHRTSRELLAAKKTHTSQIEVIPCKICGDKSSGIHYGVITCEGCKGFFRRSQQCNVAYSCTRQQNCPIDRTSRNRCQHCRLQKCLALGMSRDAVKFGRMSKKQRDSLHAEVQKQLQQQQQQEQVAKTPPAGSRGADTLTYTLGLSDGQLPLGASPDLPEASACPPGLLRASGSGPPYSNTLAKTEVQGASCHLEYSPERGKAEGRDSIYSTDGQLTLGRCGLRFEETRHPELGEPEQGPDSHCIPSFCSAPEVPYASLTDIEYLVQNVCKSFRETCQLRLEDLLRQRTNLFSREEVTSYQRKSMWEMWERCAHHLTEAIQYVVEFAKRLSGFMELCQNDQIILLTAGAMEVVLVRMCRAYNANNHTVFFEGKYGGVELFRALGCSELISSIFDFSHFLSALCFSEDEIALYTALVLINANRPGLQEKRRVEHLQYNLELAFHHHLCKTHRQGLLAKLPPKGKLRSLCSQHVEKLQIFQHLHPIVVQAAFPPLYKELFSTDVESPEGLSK
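Using a luciferase readout, inhibitors were identified by reduced reporter activity in Drosophila cells coexpressing a copper-inducible Gal4–ROR gamma fusion and UAS-driven Photinus luciferase, incubated 20 hr after 700 uM copper sulfate.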
Of the large screens only hits and unclear results are named; the others gave an inactive call. Shown are actives, neighbours in structure and some others; about 12% of the full set was active somewhere. Unless noted, calls follow the shape of the dose curve; as a rule, active = well fitted curve in the direction sought with a large enough effect; inconclusive = small, poorly fitted or top-dose-only effect, or another doubt; inactive = no such curve, though single readings can be large; an effect the other way counts as inactive or inconclusive.

Cc1ccccc1CN1CCN(CC2CC3C=CC2C3)CC1 (centres undefined)	Sfp PPTase inh 79.4µM
CCOc1ccccc1/C=C(\C#N)C(=O)NC1CC1	none (no result: ALDH1A1 inh, Sfp PPTase inh, Gal4-VP16 FLuc, RORgamma inh)
COc1cc(C2NC(=O)C(C#N)=C(S)N2c2ccc(C)cc2)ccc1OC(C)C (centres undefined)	Sfp PPTase inh inconclusive, PLK1 PBD block inconclusive
CCOC(=O)[C@]12CCCC=C1N(Cc1cccc3ccccc13)C(=O)[C@H](CC(=O)NCCCCc1ccccc1)C2	none (no result: ALDH1A1 inh, Sfp PPTase inh, Gal4-VP16 FLuc, RORgamma inh)
N#CCC(=N)N1CCN(c2ccc(F)cc2)CC1	ALDH1A1 inh 11µM
CC1CCC2C(=O)N(c3ccc(S(=O)(=O)c4ccccc4)cc3)C(=O)C2C1 (centres undefined)	RORgamma inh inconclusive
O=C(NC(=S)N(Cc1ccccc1)Cc1ccccc1)C1CCCCC1	ALDH1A1 inh inconclusive
Cc1cccc(S(=O)(=O)N(C)C[C@@H]2OCc3cn(nn3)CCCC(=O)N([C@H](C)CO)C[C@H]2C)c1	none (no result: ALDH1A1 inh, Sfp PPTase inh, Gal4-VP16 FLuc, RORgamma inh)
CCN(CC)S(=O)(=O)c1ccc(N2CC(C(=O)NC3(C)CCS(=O)(=O)C3)CC2=O)cc1 (centres undefined)	none (no result: ALDH1A1 inh, Sfp PPTase inh, Gal4-VP16 FLuc, RORgamma inh)
Oc1c(C(Nc2nc3ccccc3s2)c2ccco2)ccc2cccnc12 (centres undefined)	Gal4-VP16 FLuc 5.6µM, RORgamma inh 2.5µM
COc1cc(-c2nnc(SCC(=O)c3ccc(C)cc3)o2)cc(OC)c1OC	ALDH1A1 inh 28µM
COc1ccc(CNc2ncnc3ccc(-c4c(C)noc4C)cc23)cc1	none (no result: ALDH1A1 inh, PLK1 PBD block)
COc1cc(CN2CCN(CC#Cc3ccccc3)CC2CCO)cc(OC)c1 (centres undefined)	none (no result: ALDH1A1 inh)
CCc1ccc2c(Cl)c(C(=O)N/N=C/c3c[nH]c4ccccc34)sc2c1	ALDH1A1 inh 13µM, RORgamma inh 8.9µM
CCOc1ccc(-n2c(SCC(=O)NCc3ccco3)nc3c(c2=O)SCC3)cc1	ALDH1A1 inh 14µM
CCCCN(C(=O)CC1CCCC1)c1c(N)n(Cc2ccccc2)c(=O)[nH]c1=O	none (no result: ALDH1A1 inh, Sfp PPTase inh, Gal4-VP16 FLuc, RORgamma inh)
COC(=O)CCC(=O)Nc1ccc(C)cc1OC(=O)CCC(=O)OC	Sfp PPTase inh 79µM
COc1cccc([C@@H]2Oc3ccc(Br)cc3C(=O)[C@H]2OC(=O)N[C@H]2CCCc3ccccc32)c1	ALDH1A1 inh inconclusive (no result: PLK1 PBD block)
CCOc1ccc2c(c1)C(C)=CC(C)(C)N2	ALDH1A1 inh inconclusive, Sfp PPTase inh inconclusive, Gal4-VP16 FLuc inconclusive
CCOc1ccc2c(c1)c1nnc(SCC3CCCO3)nc1n2C (centres undefined)	ALDH1A1 inh inconclusive, PLK1 PBD block 27µM
CC1=C(SCCC#N)S/C(=C2\SC(C)=C(SCCC#N)S2)S1	ALDH1A1 inh 5µM, Sfp PPTase inh 7.9µM, Gal4-VP16 FLuc inconclusive, PLK1 PBD block 12µM, RORgamma inh inconclusive
S=C(NCc1cccnc1)Nc1cccc2ccccc12	ALDH1A1 inh 5µM
C/C(=C\C(=O)C(F)(F)F)Nc1ccc(C(F)(F)F)cc1	ALDH1A1 inh 22.4µM
COc1ncc2nc(CCc3ccccc3)c(=O)n(CCC#N)c2n1	ALDH1A1 inh inconclusive (no result: PLK1 PBD block)
COc1ccccc1-c1cnc(C(O)c2ccc(CN3CCCCC3)cc2)[nH]1 (centres undefined)	none (no result: ALDH1A1 inh, Sfp PPTase inh, Gal4-VP16 FLuc, RORgamma inh)
COc1ccc(NC(=O)C2(C)CCN2Cc2cccc(OC)c2F)cc1OC (centres undefined)	none (no result: ALDH1A1 inh, Sfp PPTase inh, Gal4-VP16 FLuc, RORgamma inh)
CC(Nc1ccc(Br)cc1)C(=O)N/N=C/c1ccccc1OCc1ccccc1 (centres undefined)	none
Cc1cccc(-c2n[nH]c(=S)n2/N=C/c2cccs2)c1	Sfp PPTase inh inconclusive, Gal4-VP16 FLuc 10µM, RORgamma inh 5µM (no result: ALDH1A1 inh)
O=C(CCCOc1ccc(Cl)cc1Cl)Nc1ccccn1	none
COc1ccc(C(=O)c2ccc(OC)c(Br)c2)cc1Br	ALDH1A1 inh 20µM, Gal4-VP16 FLuc inconclusive, PLK1 PBD block 19µM
COc1ccc2cc(C(c3nnnn3C3CCCC3)N3CCc4ccccc4C3)c(=O)[nH]c2c1 (centres undefined)	ALDH1A1 inh 17.8µM, Sfp PPTase inh 22.4µM
